Sampled rows, rich in hits. Any-hit rate of the full collection: about 12%.
USP8 inh: blocks human USP8 ubiquitin-rhodamine cleavage | AID 1645853 | inhibition, % at 20 µM | 47,000 tested, 4.2% active | purified USP8, Ub-rhodamine cleavage fluorescence, 30 min | P40818
USP17 inh: human USP17-like deubiquitinase inhibition. A8MUK1. purified USP17, Ub-rhodamine cleavage fluorescence, 3 h. inhibition, % at 50 µM. 47,000 tested, 6.5% active. AID 1645855
Target sequence (A8MUK1 whole entry, looked up): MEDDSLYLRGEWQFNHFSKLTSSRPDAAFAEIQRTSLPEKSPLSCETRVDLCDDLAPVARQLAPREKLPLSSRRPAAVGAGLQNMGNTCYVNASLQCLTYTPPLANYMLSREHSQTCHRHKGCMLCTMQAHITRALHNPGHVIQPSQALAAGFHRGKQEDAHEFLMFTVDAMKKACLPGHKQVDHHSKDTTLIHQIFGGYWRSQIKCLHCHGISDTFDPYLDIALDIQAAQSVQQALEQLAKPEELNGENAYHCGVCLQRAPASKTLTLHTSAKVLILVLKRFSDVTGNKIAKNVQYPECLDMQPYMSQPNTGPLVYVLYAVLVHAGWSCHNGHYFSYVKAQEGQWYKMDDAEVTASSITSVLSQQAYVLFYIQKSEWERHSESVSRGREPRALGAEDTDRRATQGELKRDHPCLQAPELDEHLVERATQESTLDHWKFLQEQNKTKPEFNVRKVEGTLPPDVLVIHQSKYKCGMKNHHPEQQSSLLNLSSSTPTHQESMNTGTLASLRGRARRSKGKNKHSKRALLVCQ
USP30 block: inhibitors of human USP30 deubiquitinase; AID 1645860; 47,000 tested, 5.3% active; Q70CQ3; purified USP30, Ub-rhodamine cleavage fluorescence; inhibition, % at 25 µM
Hits are given with their value; - = inactive; . = not tested or not shown. No stated cut-off is given here; in the data, active means inhibition above about 30%; inactive means the rest.

SMILES | USP8 inh | USP17 inh | USP30 block
CC(=O)O[C@@H](C/C=C(\C)C(=O)O)[C@@H](C)[C@H]1C[C@H](OC(C)=O)[C@@]2(C)C3=CC[C@H]4C(C)(C)[C@H](O)CC[C@]4(C)C3=CC[C@]12C | - | 56 | 62
COc1ccc2[nH]cc(CCNC(=O)C3CCCN(c4ncnc5nc[nH]c45)C3)c2c1 (configuration not stated) | - | - | -
O=C(c1ccc2n[nH]nc2c1)N1C[C@H]2CC[C@@H](Nc3cnccn3)[C@H]2C1 | - | - | -
O=C(/C=C/c1ccccc1)N1CCc2[nH]nc(-c3ccccc3)c2C1 | - | - | -
COc1ccc(S(=O)(=O)N2CCN(c3nc4ccc(C)cc4cc3C#N)CC2)cc1 | - | - | -
COc1ccc2c(c1)[nH]c1c(N3CCSCC3)ncnc12 | - | - | -
CC(=O)N[C@@]12CN(Cc3ccc(Cl)c(F)c3)CC[C@@H]1CN(C(C)=O)C2 | - | - | -
Cc1c(O)c(O)c(O)c(C=O)c1C=O | - | 61.9 | 70.5
O=S(=O)(NCCC1=CCCCC1)c1ccccc1C(F)(F)F | - | - | -
O=C1NCCCCC1NS(=O)(=O)c1cccc(C(F)(F)F)c1 (configuration not stated) | - | - | -
COc1ccc(-c2nnc(-c3ccc(-n4ccnc4)nc3)o2)cc1F | - | - | -
Cc1ccc(NC(=O)C2C3C=CC4(O3)C2C(=O)N(Cc2ccccc2)C4C(=O)NC2CCCCC2)cc1 (configuration not stated) | - | - | -
CC(=O)Nc1ccc(S(=O)(=O)N2CCC(C(=O)NCCc3ccc(Cl)cc3)CC2)cc1 | - | - | 34
Cc1nnc(Nc2ccc(C(=O)Nc3c(Cl)cccc3Cl)cc2)c2ccccc12 | - | - | -
Cc1ccccc1C(=O)N1CCN(CCNC(=O)C(=O)Nc2ccc(Cl)cc2)CC1 | - | - | 42
Cc1cccc(C)c1NC(=O)c1c(C)sc2c(=O)n(C(C)C)cnc12 | - | - | -
CCn1cc(C(=O)Nc2cccc(C)c2)c(S(=O)(=O)N2CCCCCC2)n1 | - | - | -
CCN1CCN(c2ccc(C(=O)OC)cc2NC(=O)c2sc3cc(Cl)ccc3c2Cl)CC1 | - | - | 48
COc1ccc(-n2ccn3c(CCC(=O)NCc4ccccc4)nnc3c2=O)cc1 | - | - | -
COc1ccc(S(=O)(=O)N2CCC3(CC2)OC(=O)Nc2ccccc23)cc1 | 38.6 | 63.6 | -
Oc1ccc(-c2nnc(Nc3ccc(Cl)c(Cl)c3)c3ccccc23)cc1 | 52.6 | 48.9 | -
CCCCCC1CC2=C(C(=O)OC2=O)C(O)C(O)(CCCC)CC2=C1C(=O)OC2=O (configuration not stated) | - | - | -
O=C(O)c1ccc(-n2cc(-c3ccncn3)cn2)cc1 | - | - | -
O=C(COc1ccc(S(=O)(=O)N2CCOCC2)cc1)N1CCC(Cc2ccccc2)CC1 | - | - | -
COc1ccc(OC)c(S(=O)(=O)N2CCn3cccc3C2c2ccccc2F)c1 (configuration not stated) | - | - | -
SMILES | USP8 inh | USP17 inh | USP30 block
O=C(CN1CCN(C(=O)c2ccc(-c3ccccc3F)o2)CC1)NC1CC1 | - | - | -
COc1ccc2c(C)c(CCC(=O)N3CC[C@@]4(O)CCCC[C@H]4C3)c(=O)oc2c1C | - | - | -
Brc1cccc(C2(c3nc(Cc4ccccc4)no3)CCOCC2)c1 | - | - | -
COC(=O)C(Cc1ccc(C)cc1)(C(=O)OC)c1ccc([N+](=O)[O-])cc1 | - | - | -
Cc1cc(NC(=O)Cn2c(=O)n(CCCCC(=O)NCc3ccco3)c(=O)c3ccccc32)ccc1Br | 84 | 64 | -
Cc1cc(NCC2CCCO2)n2nc(-c3ccc(Cl)cc3)c(C)c2n1 (configuration not stated) | - | - | -
COc1ccc2ccccc2c1S(=O)N1CCN(c2ccccn2)CC1 (configuration not stated) | - | - | -
COc1ccc(Nc2nc(C)c3c(n2)CCCC3=O)cc1 | - | - | -
CCc1ccccc1NC(=O)c1cc(-c2ccccn2)n[nH]1 | - | 73.2 | 38.1
O=C1CS(=O)CN1c1ccc(F)cc1 (configuration not stated) | - | - | -
Cc1ccc(S(=O)(=O)N2CCN(C(=O)CN3c4ccccc4CC3C)CC2)c(C)c1 (configuration not stated) | 37 | - | -
O=C1CN(C(=O)c2ccc(S(=O)(=O)N3CCOCC3)cc2)C(c2ccccc2)c2cc(F)ccc2N1 (configuration not stated) | - | - | -
Cc1ccc(S(=O)(=O)Nc2ccc(O)c(S(=O)(=O)c3ccc(C)cc3)c2)cc1 | 33 | - | -
CC(Nc1ccc(Oc2ccccc2)cc1)C(=O)Nc1cccc(C#N)c1 (configuration not stated) | - | 37 | .
Cc1nc(-c2csc(S(=O)(=O)N(C)Cc3ccccc3)c2)no1 | - | - | -
Cc1cccc(N2CCN(C(=O)c3cnc(N4CCN(C)CC4)nc3C)CC2)c1C | - | - | -
Cc1ccc(CN2CC[C@H]3CO[C@H](CNC(=O)c4ccno4)[C@H]3C2)o1 | - | - | -
Cc1ccc(NC(=O)CSc2nnc(Cc3cccc4ccccc34)n2C)c(C)c1 | - | 39 | -

Screens: PubChem BioAssay, Buhrlage Lab, Dana-Farber Cancer Institute and Novartis Institutes for BioMedical Research (Cambridge, Mass)
